In the library only some 3% were active in any assay of this set; here they are far more common.
Tau ThT inhib: blocks human tau fibril formation measured by thioflavin T | Potency, µM (series often up to 57.4 µM), without a hit: top-dose activity, negative = inhibition, usual class: inhibitors | 270,000 tested, 2.1% active | P10636 | recombinant tau K18 P301L, heparin-induced fibrillization, ThT fluorescence; also: nearly all actives have a fitted effect of over 55% in size
Target sequence (P10636 561-689 P618L limits assumed): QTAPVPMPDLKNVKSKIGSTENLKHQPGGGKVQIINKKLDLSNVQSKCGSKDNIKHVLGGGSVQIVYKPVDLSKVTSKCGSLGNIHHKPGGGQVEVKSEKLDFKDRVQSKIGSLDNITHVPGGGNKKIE
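In this qHTS, human K18 P301L tau is incubated with compound and heparin for 6 hr at 37 C, and Thioflavin T fluorescence then reports fibril load.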
Tau fibril FP: tau fibrillization inhibition (FP); K18 P301L tau heparin fibrillization, Alexa594 FP, 6 h; AID 1468; 280,000 tested, 0.39% active; Potency, µM (top dose mostly 57.7 µM), for the others: at the highest dose activity, negative = inhibition, actives largely listed as inhibitors; also: nearly all actives have a fitted effect of over 55% in size
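Steps: dispense K18 P301L tau (15 uM plus 0.24 uM Alexa 594 tracer, final) in pH 7 sodium acetate; add compound; add heparin (20 uM final); incubate 6 hr, 37 C; add ThT (30 uM final); after 1 hr ambient, read FP.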
Tau fluor counter: counter-screen for tau fibril formation inhibitors; tau K18 P301L (four-repeat tau fragment) Alexa594 fluorescence, heparin fibrillization; Potency, µM (series often up to 57.7 µM), for the others: top-dose activity change, negative = decrease; 280,000 tested, 0.93% active; also: nearly all actives have a fitted effect of over 55% in size
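Human K18 P301L tau (15 uM unlabeled plus 0.24 uM Alexa 594-labeled, final) in 100 mM sodium acetate pH 7 was mixed with compound and 20 uM heparin and incubated 6 hr at 37 C.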
TexasRed fluor: counter-screen for TRb-SRC2 inhibitors: fluorescence interference; Potency, µM (top dose mostly 106 µM), for inactives: at the top dose fluorescence change, negative = quenching; 280,000 tested, 0.29% active; TRb/SRC2 Texas Red total fluorescence interference; active = well fitted curve in either direction with a large enough effect; inconclusive = small, poorly fitted or top-dose-only effect
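Human TRβ ligand-binding domain (0.6 uM) and Texas Red SRC2 peptide (20 nM) in Tris buffer with 1 uM T3 and 5% DMSO were incubated with pinned compound for 5 hr at ambient temperature. Total fluorescence was computed as S + 2P (555/632 nm).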
TRb SRC2 PPI: inhibitors of human thyroid hormone receptor beta-SRC2 interaction | Potency, µM (series often up to 106 µM), inactives show top-dose activity change, negative = inhibition, usual class: inhibitors | P10828 | TRbeta-SRC2 peptide binding, fluorescence polarization; receptor liganded with 1 µM T3 | 280,000 tested, 0.065% active | AID 1469;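 also: plate controls were bound peptide for no effect and peptide without receptor for full effect; nearly all actives have a fitted effect of over 50% in size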
Target sequence (P10828 whole entry, looked up): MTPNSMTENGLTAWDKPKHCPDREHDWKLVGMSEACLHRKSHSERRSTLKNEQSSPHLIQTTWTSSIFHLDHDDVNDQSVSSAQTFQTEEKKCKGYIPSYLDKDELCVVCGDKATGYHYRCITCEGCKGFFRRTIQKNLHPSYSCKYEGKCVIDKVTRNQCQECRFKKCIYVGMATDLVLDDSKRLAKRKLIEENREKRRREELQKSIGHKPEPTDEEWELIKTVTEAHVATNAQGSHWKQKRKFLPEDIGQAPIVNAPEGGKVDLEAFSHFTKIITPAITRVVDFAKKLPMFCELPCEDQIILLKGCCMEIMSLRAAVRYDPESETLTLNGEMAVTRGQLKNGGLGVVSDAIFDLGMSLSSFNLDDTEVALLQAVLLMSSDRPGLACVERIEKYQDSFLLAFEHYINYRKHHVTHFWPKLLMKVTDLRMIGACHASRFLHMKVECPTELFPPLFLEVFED
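A fluorescence polarization screen tested compounds at multiple concentrations against complex formation between 0.6 uM TRb ligand-binding domain and 20 nM Texas Red SRC2 peptide, with 1 uM T3 present; readout after 5 hr.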
An asterisk follows results filed as active; ? = inconclusive; nt = no result shown; [ ] = another dose, or the depositor's remark. Unless noted, calls follow the shape of the dose curve; as a rule, active = well fitted curve in the direction sought with a large enough effect; inconclusive = small, poorly fitted or top-dose-only effect, or another doubt; inactive = no such curve, though single readings can be large; an effect the other way counts as inactive or inconclusive. Unless noted, % is scaled to controls: 0 for no effect and ±100 for the full control effect; potency is read from the fitted curve at half-maximal effect.

SMILES | Tau ThT inhib | Tau fibril FP | Tau fluor counter | TexasRed fluor | TRb SRC2 PPI
Cc1ccc(/C=C2/NC(=O)N(Cc3ccc(Br)cc3)C2=O)o1 | ? | -11% | -14% | 3% | -7%
COc1ccc(C2C(=O)c3ccccc3C2=O)cc1 | ? | ? | -14% | 0% | 3%
O=Cc1ccccc1-n1cccn1 | -2% | -10% | -2% | -3% | -3%
CC(=O)Nc1ccc(NC(=O)Nc2ccc3c(c2)N(C)C(=O)CS3)cc1 | -14% | 3% | -20% | 1% | 2%
Cc1cccc(-n2ncc3c(Nc4ccc(C)c(Cl)c4)ncnc32)c1 | 11% | 8.9µM* | ? | 1% | 5%
COc1ccccc1N1C(=O)C(Cl)=C(Nc2ccccc2O)C1=O | 13µM* | 28µM* | ? | -3% | -11%
Fc1ccc(C2CC(c3ccco3)=NN2c2ccccc2)cc1 (configuration not stated) | 1% | 4% | 4% | 0% | -1%
N#CC1=C(N)C2=C(N3CCCCC3)CCCC2C1(C#N)C#N (configuration not stated) | 32µM* | ? | ? | -21% | -9%
NC(=O)C1CCN(C2=C(NS(=O)(=O)c3ccc(Cl)cc3)C(=O)c3ccccc3C2=O)CC1 | 16µM* | ? | ? | -5% | -2%
COc1cccc(Nc2ccc3cc(S(=O)(=O)N4CCC(C)CC4)ccc3n2)c1 | 10% | ? | 5µM*[quencher] | -2% | -1%
O=C(CSc1nc(Nc2ccccc2)c2ccccc2n1)c1ccc(Cl)cc1 | 7% | 3% | 3% | -3% | -2%
CCOC(=O)N1CCc2c(sc(NCc3cccc(F)c3)c2C(=O)Nc2ccc(OC)cc2OC)C1 | ? | -3% | ? | -5% | 2%
CCOc1cc(C2Sc3ccccc3NC3=C2C(=O)c2ccccc23)ccc1O (configuration not stated) | 10µM* | ? | 10µM*[quencher] | -2% | -7%
Cc1ccc(NC(=O)CN2C(=O)N/C(=C/c3ccco3)C2=O)cc1 | ? | ? | -24% | 50µM*[quencher] | 11%
CCOC(=O)C1=C(CC)OC(N)=C(C#N)C1c1cccs1 (configuration not stated) | -19% | -11% | -22% | -1% | 0%
O=C(COC(=O)CCN1C(=O)/C(=C\C=C\c2ccccc2)SC1=S)Nc1cc(F)ccc1F | 6.3µM* | 1% | ? | 6% | 8%
CN(C)/C=C/C(=O)c1ccc(Br)s1 | -9% | -5% | 2% | -5% | -2%
CC(=O)Nc1ccc(N/C=C/C(=O)c2ccco2)cc1 | 10µM* | 4% | -18% | -2% | 4%
Cc1cccc(CC(=O)NCc2nc3cccnc3n2Cc2ccc(F)cc2)c1 | -7% | -9% | -12% | -14% | -1%
Cc1cc2c(c(=O)o1)C(c1ccc([N+](=O)[O-])o1)C(C#N)=C(N)O2 (configuration not stated) | 14µM* | ? | -25% | 28% | -11%
COC(=O)Cc1[nH]nc2c1C(c1c[nH]c3ccccc13)C(C#N)=C(N)O2 (configuration not stated) | 25µM* | -14% | ? | -4% | -6%
CCc1ccccc1N1CCN(S(=O)(=O)c2cc(OC)ccc2OC)CC1 | -10% | -5% | -22% | 0% | -16%
C[C@](N)(Cc1ccc(O)c(O)c1)C(=O)O | ? | ? | ? | 0% | -4%
COCCn1c(CNC(=O)c2cccc(C)c2)nc2cccnc21 | -5% | -6% | -13% | -1% | 4%
CO[C@@H]1[C@H](OC(=O)/C=C/C=C/C=C/C=C/C(=O)O)CC[C@]2(CO2)[C@H]1[C@@]1(C)O[C@@H]1CC=C(C)C | nt | nt | nt | 0%[201 µM] | 2%[201 µM]
SMILES | Tau ThT inhib | Tau fibril FP | Tau fluor counter | TexasRed fluor | TRb SRC2 PPI
COc1ccc(CNC(=O)CCS(=O)(=O)c2cc3c4c(c2)CCN4C(=O)CC3)cc1OC | -2% | 2% | -2% | -1% | -13%
COC(=O)C(=Cc1ccccc1[N+](=O)[O-])C(=O)OC | 25µM* | ? | -27% | -3% | 4%
O=c1cc(N=Nc2ccc(Cl)cc2)[nH]c(=O)[nH]1 | 11µM* | ? | ? | -1% | -7%
CC1=CC(C)(C)Nc2ccc(OC(=O)c3ccco3)cc21 | ? | 7% | -27% | -2% | -15%
CCCCCC(=O)Nc1nc(C)c(-c2csc(Nc3cc(OC)ccc3OC)n2)s1 | 16µM* | 15% | 11µM*[quencher] | -2% | 9%
CCOc1ccccc1CNC(=O)C1CCN(S(=O)(=O)c2c(C)noc2/C=C/c2ccccc2F)CC1 | 11% | -2% | -15% | 0% | 1%
c1cncc(CNc2nc(-c3ccoc3)nc3ccccc23)c1 | 28µM* | ? | ? | -2% | -2%
COc1ccc(N=Nc2c(C)[nH][nH]c2=O)cc1 | 8.9µM* | 2% | -12% | -6% | -9%
COc1cc2c(cc1OC)-c1c(OC)c(OC)cc3ccnc(c13)C2=O | 7.1µM* | -21% | ? | -2% | -9%
CCOC(=O)c1sc(NC(=O)Nc2ccccc2)cc1C | ? | ? | 14µM*[quencher] | 2% | 7%
CS(=O)(=O)N1CCC(N2CCN(Cc3ccccc3)C(=O)C2=O)CC1 | 2% | -3% | 1% | 0% | 4%
CCCCCCCCCCCCN | nt | nt | nt | -3%[201 µM] | 0%[201 µM]
c1ccc(Nc2c(-c3c[nH]c4ccccc34)nc3ccccn23)cc1 | ? | ? | 13µM*[quencher] | 0% | -1%
COc1ccc(C2=Nn3c(nnc3-c3ccccc3C)SC2)cc1 | nt | nt | nt | -3% | -8%
CCN(CC)c1ccc(N=Cc2ccccc2[N+](=O)[O-])cc1 | 14µM* | ? | ? | 30% | ?
CCC(=O)N1CCc2cc(Br)cc(S(=O)(=O)CCC(=O)Nc3ccc(C)c(C)c3)c21 | -3% | 0% | 5% | 1% | 1%
COc1ccc(CNC(=O)CCn2nc(C)c3c(C)n(-c4ccccc4)nc3c2=O)cc1OC | ? | 7% | 13% | -1% | -15%
O=C(Nc1ccccc1)Nc1nc(-c2ccccc2)cs1 | 6% | ? | -27% | -3% | 1%
CSc1nnc(-c2ccco2)c(-c2ccco2)n1 | 13µM* | ? | ? | -12% | 0%
CO[C@@H]1COC(=O)C/C=C\[C@H](C)[C@H](OC)COC(=O)[C@H]2CCCN2C(=O)C/C=C\[C@H]1C | -8%[11.5 µM] | 3%[11.6 µM] | 6%[11.6 µM] | 1%[11.2 µM] | 0%[11.2 µM]
CC(=O)c1cccc(NC(=O)C2CCCN(c3nnc(-n4cccc4)s3)C2)c1 (configuration not stated) | -12% | 2% | -27% | 5% | 4%

From PubChem
